IL1B secr inh: inflammasome signaling inhibition, IL-1 beta readout; hit rate 4.7% among 360,000; activity change, % at 57.5 µM; THP-1 LPS/ATP IL-1B secretion, AlphaLISA, 16 h; stronger effect = lower value; in the data active = activity change below about -50%; inconclusive = mostly about -30% to -49%
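Secreted IL-1B measured by AlphaLISA bead assay after 16 h compound exposure of THP-1 cells; compounds (final up to 57.5 uM) added 1 h before LPS (250 ng/mL) and ATP (1.25 mM) stimulation; lower signal means less secretion.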
TDP1 cell noCPT: qHTS for Inhibitors of human tyrosyl-DNA phosphodiesterase 1 (TDP1): qHTS in cells in absence of CPT | DT40 Tdp1-/- hTDP1 cells, no CPT, ATP luminescence, 48 h | Potency, µM (doses to about 46.2 µM), actives largely listed as inhibitors | hit rate 15% among 420,000 | AID 686978, 2013; note: nearly all actives have a fitted effect of over 55% in size
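Chicken DT40 Tdp1-/- cells complemented with human TDP1, screened without camptothecin (DMSO vehicle only), 400 cells/well. Compounds pin-transferred, cells incubated at 37 °C for at least 48 hr. Growth read as ATP-dependent luminescence (CellTiter-Glo, 30 min at RT).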
RORgamma inh: blocks mouse ROR gamma transcriptional activity. Drosophila S2 Gal4-RORgamma UAS-luciferase reporter, 20 h. P51450. hit rate 5.4% among 310,000. Potency, µM (highest dose often 53.6 µM), actives largely listed as inhibitors; note: nearly all actives have a fitted effect of over 60% in size
Target sequence (P51450 whole entry, looked up, the tested form may be a part): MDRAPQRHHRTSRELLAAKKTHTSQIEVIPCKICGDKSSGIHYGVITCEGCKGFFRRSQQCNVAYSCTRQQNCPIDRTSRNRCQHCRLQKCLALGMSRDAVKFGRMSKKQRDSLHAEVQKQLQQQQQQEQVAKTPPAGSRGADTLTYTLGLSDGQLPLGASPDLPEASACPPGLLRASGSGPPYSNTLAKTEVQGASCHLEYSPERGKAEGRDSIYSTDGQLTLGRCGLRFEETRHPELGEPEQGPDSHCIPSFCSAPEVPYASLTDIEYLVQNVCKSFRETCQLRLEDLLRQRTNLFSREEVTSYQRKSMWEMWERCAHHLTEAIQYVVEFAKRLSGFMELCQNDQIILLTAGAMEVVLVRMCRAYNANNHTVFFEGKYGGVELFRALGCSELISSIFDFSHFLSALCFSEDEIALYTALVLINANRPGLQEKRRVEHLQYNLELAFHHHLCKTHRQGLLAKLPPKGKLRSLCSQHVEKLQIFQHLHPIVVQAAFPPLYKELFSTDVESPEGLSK
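Read-out: Photinus luciferase luminescence; inhibitors lower reporter signal. Insect Schneider cells with Gal4-ROR gamma fusion under metallothionein promoter, UAS reporter; 700 uM final copper sulfate induction, 20 hr, ambient temperature.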
Gal4-VP16 FLuc: inhibits Gal4-VP16 luciferase reporter, ROR gamma counter-screen. Drosophila S2 Gal4-VP16 UAS-luciferase, luminescence, 20 h. Potency, µM (doses to about 53.6 µM), hits mostly inhibitors. hit rate 3.5% among 310,000;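 note: Gal4-VP16 expression switched on by copper sulfate through the metallothionein promoter; nearly all actives have a fitted effect of over 50% in size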
TDP1 cell CPT: DT40-hTDP1 cell growth loss with CPT; chicken DT40 Tdp1-/-;hTDP1 cells + 20 nM CPT, ATP luminescence, 48 h; Potency, µM (highest dose often 46.2 µM), actives largely listed as inhibitors; hit rate 12% among 420,000; AID 686979; note: nearly all actives have a fitted effect of over 55% in size
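Cell growth measured by CellTiter-Glo luminescence after a minimum 48 h, 37 C compound exposure with 20 nM CPT in Tdp1-knockout DT40 cells stably expressing hTDP1, seeded 400/well; qHTS titration format.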
LDHA inh: blocks human lactate dehydrogenase A; purified LDHA, NADH/diaphorase-resazurin fluorescence; stronger effect = lower value; activity change, % (values are at about 110 or 230 µM); AID 1347041; P00338; hit rate 0.15% among 480,000; in the data active = activity change below about -30%; inconclusive = mostly about -25% to -30%
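Resorufin fluorescence (ex540/em590), read at 0 and 20 min after diaphorase/resazurin addition, reports the NADH left after a 5 min room-temperature reaction of 2 nM human LDH5 with 0.06 mM NADH and 0.2 mM pyruvate.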
Numbers stand for hits; i = inactive; ? = inconclusive; nt = not tested or not shown; ! = repeats disagree; [ ] = another dose, or the depositor's remark. Shown are actives, neighbours in structure and some others; about 18% of the full set was active somewhere. Unless noted, calls come from the whole dose curve; as a rule, active = well fitted curve in the direction sought with a large enough effect; inconclusive = small, poorly fitted or top-dose-only effect, or another doubt; inactive = no such curve, though single readings can be large; an effect the other way counts as inactive or inconclusive.

SMILES	IL1B secr inh	TDP1 cell noCPT	RORgamma inh	Gal4-VP16 FLuc	TDP1 cell CPT	LDHA inh
COc1cccc(C2=CC(c3cc(Cl)ccc3OC(F)F)n3ncnc3N2)c1 (stereo not drawn)	nt	nt	nt	nt	nt	i
CCOc1ccccc1NC(=O)CCn1cnc2c1c(=O)n(C)c(=O)n2C	nt	nt	nt	nt	nt	i
COc1ccc(/C=C(/NC(=O)c2ccccc2)c2nc3ccc(Cl)cc3[nH]2)cc1OC	i	21µM	?	i	i	i
CC(C)(C)OC(=O)N1CCC(C(=O)Nc2ccc(C(=O)NCc3ccccc3)cc2)CC1	i	14.6µM	nt	nt	16.4µM	i
O=C(COc1ccc(Cl)cc1)Nc1c(NC2CCCC2)c2ccccc2oc1=O	nt	nt	nt	nt	nt	i
COc1cc(C=O)ccc1O	nt	i	i	i	i	nt
Cc1cc(NCc2ccccn2)n2ncc(-c3ccc(Cl)cc3)c2n1	i	0.82µM	0.045µM	0.63µM	0.58µM	i
O=C(NCc1ccco1)c1ccc([N+](=O)[O-])o1	-61	?	5µM	i	?	i
O=C1C(Cc2ccccc2)Nc2ncnc(N3CCCCC3)c2N1Cc1ccccc1 (stereo not drawn)	i	?	nt	nt	?	i
CCN1C(=O)N[C@@H](c2cccc(C(F)(F)F)c2)C(C(=O)OC)=C1C	i	?	nt	nt	16µM	i
O=C1CC(c2ccccc2Cl)Cc2c1cnn2-c1nc2ccccc2[nH]1 (stereo not drawn)	nt	nt	nt	nt	nt	i
COc1cc(/C=C(\C#N)c2nc3ccc(C)cc3[nH]2)c([N+](=O)[O-])cc1OC	-89	?	i	i	i	i
Cc1ccc(/C=C/C(=O)NCc2ccco2)cc1	nt	nt	nt	nt	nt	i
COC(=O)c1c(-c2ccc(Cl)cc2)noc1N1CCN(c2ccccc2OC)CC1	nt	?	nt	nt	?	i
O=C(c1ccccc1F)N1CCc2ccccc21	i	?	i	i	i	i
Cn1c(CCN2CCCCC2)nc2cc(NC(=O)COc3ccc([N+](=O)[O-])cc3)ccc21	?	18µM	i	i	i	i
CS(=O)(=O)c1ccc(Nc2nc(C(N)c3ccccc3Cl)cs2)cc1 (stereo not drawn)	i	?	nt	nt	?	i
O=[N+]([O-])c1ccc(N2CCCCC2)nc1N1CCCCC1	i	21µM	?	i	?	i
Cc1ccc(C(=O)NCCc2c[nH]c3ccccc23)cc1	nt	nt	nt	nt	nt	i
CCCCNC(=S)N/N=C1/CC(C)CC(C)(C)C1 (stereo not drawn)	nt	nt	nt	nt	nt	i
C/C=C/c1ccc(OCCOc2cc(C=O)ccc2OC)c(OC)c1	i	26µM	i	i	?	i
O=C(CCCCCNC(=O)c1ccccc1)N/N=C/c1ccccc1O	i	i	6.31µM	20µM	i	i
CCC(CC)c1nn2c(=O)cc(COc3ccc(NC(=O)c4ccccc4C)cc3)nc2s1	nt	2.3µM	nt	nt	?	i
Cc1cc2cc(CNC(=O)CC(C)C)ccc2n1C	i	i	i	i	i	i
Cc1ccccc1NC(=S)N(CCN1CCOCC1)Cc1ccccc1F	i	i	14.1µM	i	i	i
SMILES	IL1B secr inh	TDP1 cell noCPT	RORgamma inh	Gal4-VP16 FLuc	TDP1 cell CPT	LDHA inh
Cc1ccc(SCCOCCN2CCc3ccccc3C2)cc1	i	16µM	i	i	?	?
O=C1C=CC(=O)N1c1ccc(O)cc1	i	2.31µM	12.6µM	?	2.59µM	i
CC(NC(=O)Cn1ccc2cc(S(=O)(=O)N3CCCCCC3)ccc21)c1ccccc1 (stereo not drawn)	nt	18µM	nt	nt	?	i
C=CCN1C(=O)OC2(CCCCC2)C1(C)O (stereo not drawn)	i	i	i	i	i	i
O=C(c1cc(-c2cccnc2)nc2ccc(Cl)cc12)N1CCN(S(=O)(=O)c2cccs2)CC1	i	16µM	i	i	?	i
O=C(Cc1c[nH]c2ccccc12)NCCOc1ccc(Cl)cc1	nt	nt	nt	nt	nt	i
COc1ccccc1NC(=O)c1ccc(NC(=O)c2cc3c(s2)CCC3)cc1	i	16.4µM	i	i	?	i
CCCCn1c(C(C)NC(=O)CC)nc2ccccc21 (stereo not drawn)	i	12µM	i	i	23µM	i
COC(=O)[C@H]1C[C@H]2[C@@H]3CC[C@H]4C[C@@H](OC)CC[C@]4(C)[C@H]3CC[C@]2(C)[C@@]2(CCCO2)O1	i	16µM	nt	nt	?	i
CN(Cc1cnn(-c2ccccc2)c1)C(=O)c1cccc(S(=O)(=O)N(C)c2ccccc2)c1	i	16µM	nt	nt	18µM	i
CCCCCn1c(NCc2ccc(OC)cc2)nc2ccccc21	nt	23.1µM	nt	nt	16.4µM	i
COc1ccc(N2CCN(CC(=O)c3c(C)n(C)c4ccc(OC)cc34)CC2)cc1	nt	23µM	i	i	18µM	i
Cn1c(C=C(C#N)C#N)ccc1-c1cc(Cl)cc(Cl)c1	nt	nt	nt	nt	nt	i
O=C(CSc1c(Cl)cccc1Cl)N1CCC(c2nc3ccccc3s2)CC1	i	21µM	i	i	?	i
COc1ccc(C(CC(=O)N2CCCC2)c2c(OC)cc(OC)c3c(-c4ccccc4)cc(=O)oc23)cc1 (stereo not drawn)	i	16µM	i	i	?	i
Cc1sc(NC(=O)CN(Cc2ccccc2)C(=O)C(C)C)c(C(N)=O)c1C	i	1.2µM	i	i	1.8µM	i
Cn1nccc1C(=O)Oc1cccc(/C=N/NC(=O)c2ccccc2O)c1	i	i	?	?	i	i
CCNC(=O)N1CCOCC1	i	6.3µM	i	i	i	i
CCCc1cc(-c2n[nH]c(=S)n2C(C)c2ccccc2)cs1 (stereo not drawn)	i	i	7.1µM	7.1µM	i	i
CCCCn1c(=NC(=O)c2cccnc2)c(C(=O)OCC)cc2c(=O)n3ccccc3nc21	i	16µM	i	i	23µM	i
CCCOC(=O)NC1CCS(=O)(=O)C1 (stereo not drawn)	i	i	i	i	i	i
O=C1C=CC(=O)N1c1ccc(OC(F)F)cc1	-91.4	0.651µM	6.31µM	4.47µM	0.411µM	i
CCOc1ccc(-c2ncncc2-c2ccccc2OC)c(O)c1	i	23µM	i	i	13µM	i
COc1cc(-c2nc3ccc4ccccc4c3c3c2CCC3)cc(OC)c1O	i	16µM	i	?	21µM	i
Cc1ccc(-c2cc(C(=O)N(C)CC(=O)Nc3ccccc3Br)c3ccccc3n2)o1	?	?	nt	nt	16.4µM	i
SMILES	IL1B secr inh	TDP1 cell noCPT	RORgamma inh	Gal4-VP16 FLuc	TDP1 cell CPT	LDHA inh
CCN(CC)C(=O)CSc1n[nH]c(=O)c2cc(-c3ccc(OC)c(OC)c3)nn12	nt	nt	nt	nt	nt	i
CC1(C(=O)Nc2ccc3c(c2)OCO3)Cc2c(-c3ccccc3)ccnc2O1 (stereo not drawn)	i	?	nt	nt	?	i
CC1CCN(C(=O)Cn2ncc3c4ccccc4n(C)c3c2=O)CC1	i	i	i	i	i	i
Cc1cn2c3c(=O)[nH]c(=O)n(C)c3nc2n1CCCN1CCN(c2ccccc2)CC1	nt	nt	nt	nt	nt	i
Cc1cccnc1C(NC(=O)C1CCN(CCOc2ccc(Cl)cc2Cl)CC1)c1ccc(Cl)cc1 (stereo not drawn)	?	7.3µM	nt	nt	12µM	i
Cn1c(CN2CCCC2)nc2cc(NC(=O)COc3ccc(Cl)cc3)ccc21	-68	?	i	i	?	i

High-throughput results: PubChem, National Center for Advancing Translational Sciences (NCATS)
